Entries with a potency or affinity are not part of this list. Inconclusive results are not listed. Calls of active or inactive are those of the source. The rule behind the calls is not given here.

A short description of this assay: HepG2 cell cytotoxicity, cytotoxicity control, set 6 (AID 602432). The following applies: series mostly up to 50 µM.
As to `CC1CCCN(c2c(NCc3ccc(C(=O)N4CC=C(c5ccccc5)CC4)cc3)c(=O)c2=O)C1` (configuration not stated), the compound was called inactive.
For `O=C(CSc1nc2c(c(=O)[nH]1)CN(Cc1ccccc1)CC2)NC1CCCCC1` the value was “inactive”.
For the compound `O=C(c1ccc(CNc2c(N3CCCC3)c(=O)c2=O)cc1)N1CCC(c2ccccc2)CC1`, the outcome was inactive.
`O=C(c1ccc(CNc2c(N3CCCC3)c(=O)c2=O)cc1)N1CCN(c2ccccc2)CC1`: the outcome was inactive.
For `CC(C)CCNC(=O)CSc1nc2c(c(=O)[nH]1)CCCC2`, the call was inactive.
As for `O=C(c1ccc(CNc2c(N3CCOCC3)c(=O)c2=O)cc1)N1CCC(c2ccccc2)CC1`, the entry is “inactive”.
In the case of `CC(C)CCNC(=O)CSc1nc2c(c(=O)[nH]1)CCCCC2`, the compound was classed as inactive.
On to `COc1ccc(NC(=O)NCc2ccc(C(=O)N3CCC(c4ccccc4)CC3)cc2)cc1`, for which the compound was called inactive.
For `COCCNC(=O)CSc1nc2ccccc2c(=O)[nH]1` the value was “inactive”.
As for `O=C(CSc1nc2ccccc2c(=O)[nH]1)NC1CCCCC1`, the result was inactive.
For the compound `O=C(c1ccc(CNc2c(N3CCOCC3)c(=O)c2=O)cc1)N1CCN(c2ccccc2)CC1`, the compound was classed as inactive.
Consider `O=C(CSc1nc2ccccc2c(=O)[nH]1)NC1CCOCC1`, for which the compound was classed as inactive.
As for `CC(C)CCNC(=O)CSc1nc2ccccc2c(=O)[nH]1`, the call was inactive.
`O=C(CSc1nc2c(c(=O)[nH]1)CCC2)NC1CCCCC1`: the outcome was inactive.
Consider `O=C(NCc1ccc(C(=O)N2CCN(c3ccccc3)CC2)cc1)NC1CCCCC1`, for which the result was inactive.
For `O=C(CSc1nc2c(c(=O)[nH]1)CCCC2)NC1CCCCC1` the value was “inactive”.
As for `COC(=O)C(Cc1ccccc1)NC(=O)CSc1nc2ccccc2c(=O)[nH]1` (configuration not stated), the entry is “inactive”.
